Experimental data published in PubChem BioAssay (NCATS).
Records with an inconclusive call do not appear. Activity calls are given as the source filed them. Unless noted, calls follow the shape of the full dose curve.

How the values were obtained:
[1] = qHTS for Inhibitors of the Functional Ribonucleoprotein Complex (vRNP) of Lassa (LASV) Arenavirus: LASV Primary Screen - GLuc reporter signal (AID 1347082; calls by dose curve; tested in HEK293 reporter line; also: nearly all actives have a fitted effect of over 60% in size)
[2] = qHTS for Inhibitors of the Functional Ribonucleoprotein Complex (vRNP) of Lassa (LASV) Arenavirus: Viability assay - alamar blue signal for LASV Primary Screen (AID 1347083; calls by dose curve; tested in HEK293 reporter line; also: nearly all actives have a fitted effect of over 80% in size)
[3] = qHTS for Inhibitors of the Functional Ribonucleoprotein Complex (vRNP) of Lymphocytic Choriomeningitis Arenaviruses (LCMV): Viability assay - alamar blue signal for LCMV Primary Screen (AID 1347085; calls by dose curve; tested in HEK293 reporter line; also: nearly all actives have a fitted effect of over 80% in size)
[4] = molecular target: Nucleoprotein (Lymphocytic choriomeningitis virus (strain Armstrong)) (UniProt P09992); test: qHTS for Inhibitors of the Functional Ribonucleoprotein Complex (vRNP) of Lymphocytic Choriomeningitis Arenaviruses (LCMV): LCMV Primary Screen - GLuc reporter signal (AID 1347086); also: nearly all actives have a fitted effect of over 70% in size
% is scaled to controls: 0 for no effect and ±100 for the full control effect.
Also: series mostly up to about 57 µM.

Sequence of Nucleoprotein (Lymphocytic choriomeningitis virus (strain Armstrong)) (P09992 whole entry, looked up): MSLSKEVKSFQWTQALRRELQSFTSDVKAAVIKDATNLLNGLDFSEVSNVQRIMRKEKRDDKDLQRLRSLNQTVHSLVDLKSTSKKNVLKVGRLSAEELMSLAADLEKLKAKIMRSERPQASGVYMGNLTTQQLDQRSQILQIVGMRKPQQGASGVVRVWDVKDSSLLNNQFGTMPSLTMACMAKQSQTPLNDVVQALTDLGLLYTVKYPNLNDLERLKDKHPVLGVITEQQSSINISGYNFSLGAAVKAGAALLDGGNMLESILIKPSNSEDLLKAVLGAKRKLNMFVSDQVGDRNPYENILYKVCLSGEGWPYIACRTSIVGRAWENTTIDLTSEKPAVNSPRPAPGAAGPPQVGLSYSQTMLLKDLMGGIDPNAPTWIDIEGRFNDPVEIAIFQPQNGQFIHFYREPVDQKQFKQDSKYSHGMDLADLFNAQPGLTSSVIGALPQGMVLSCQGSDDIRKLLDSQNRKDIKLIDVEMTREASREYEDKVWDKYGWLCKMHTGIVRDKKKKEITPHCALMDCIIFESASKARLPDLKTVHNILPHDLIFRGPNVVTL

CC(C)(C)C(=O)C(Oc1ccc(Cl)cc1)n1ccnc1 (centres undefined)
inactive: Potency [1] | Potency [2] | Potency [3] | Potency [4]

CC(=O)Oc1ccc(C2(c3ccc(OC(C)=O)cc3)C(=O)Nc3ccccc32)cc1
inactive: Potency [1] | Potency [2] | Potency [3] | Potency [4]

CCN1C(=O)c2ccccc2C1Nc1ccc(OCCN2CCCCC2)cc1 (centres undefined)
inactive: Potency [1] | Potency [2] | Potency [3] | Potency [4]

Cc1ccc(CCn2c3c(c4cc(Cl)ccc42)CN(C)CC3)cn1
inactive: Potency [1] | Potency [2] | Potency [3] | Potency [4]

CC(=O)Nc1ccn(C2COC(COC(=O)c3ccccc3)O2)c(=O)n1 (centres undefined)
inactive: Potency [1] | Potency [2] | Potency [3] | Potency [4]

Nc1nc(=O)n([C@@H]2O[C@H](CO)[C@@H](O)[C@@H]2F)cc1I
inactive: Potency [1] | Potency [2] | Potency [3] | Potency [4]

COC(=O)C1=C(C)NC(C)=C(C(=O)O[C@@H]2CCCN(Cc3ccccc3)C2)[C@@H]1c1cccc([N+](=O)[O-])c1
inactive: Potency [1] | Potency [2] | Potency [3] | Potency [4]

COc1cccc(N(C)C(=S)Oc2ccc3c(c2)CCCC3)n1
inactive: Potency [1] | Potency [2] | Potency [3] | Potency [4]

COc1cc(C(=O)OCCCN2CCCN(CCCOC(=O)c3cc(OC)c(OC)c(OC)c3)CC2)cc(OC)c1OC
inactive: Potency [1] | Potency [2] | Potency [3] | Potency [4]

C[C@H]1C[C@H]2[C@@H]3CCC4=CC(=O)C=C[C@]4(C)[C@H]3C(=O)C[C@]2(C)[C@@]1(O)C(=O)CO
inactive: Potency [1] | Potency [2] | Potency [3] | Potency [4]

CCOc1ccccc1C(N)=O
inactive: Potency [1] | Potency [2] | Potency [3] | Potency [4]

CN(C(=O)CCCOc1ccc2[nH]c(=O)ccc2c1)C1CCCCC1
inactive: Potency [1] | Potency [2] | Potency [3] | Potency [4]

Nc1ccc2c(c1)CN1C(=O)c3ccccc3C1=N2
inactive: Potency [1] | Potency [2] | Potency [3] | Potency [4]

C=CCOc1cc(Cl)ccc1C(=O)NCCN(CC)CC
inactive: Potency [1] | Potency [2] | Potency [3] | Potency [4]

C1CCC(C(CC2CCCCN2)C2CCCCC2)CC1 (centres undefined)
inactive: Potency [1] | Potency [2] | Potency [3] | Potency [4]

CC(C)OC(=O)C(C(=O)OC(C)C)=C1SC=CS1
inactive: Potency [1] | Potency [2] | Potency [3] | Potency [4]

C[C@@H](O)[C@H]1C(=O)N2C(C(=O)O)=C([C@H]3CCCO3)S[C@H]12
inactive: Potency [1] | Potency [2] | Potency [3] | Potency [4]

O=C(O)C1CCC1
inactive: Potency [1] | Potency [2] | Potency [3] | Potency [4]

O=C(O)Cc1ccc2c(c1)C(=O)c1ccccc1CO2
inactive: Potency [1] | Potency [2] | Potency [3] | Potency [4]

C/C(=C(\CCOP(=O)(O)O)SC(=O)c1ccccc1)N(C=O)Cc1cnc(C)nc1N
inactive: activity change, negative = inhibition [1] 1.78% [at 5.82 µM] | activity change, negative = reduced viability [2] 7.22% [at 5.82 µM] | activity change, negative = lower viability [3] -0.415% [at 5.82 µM] | activity change, negative = inhibition [4] -1.19% [at 5.82 µM]

OC[C@@H](O)[C@@H](O)[C@H](O)[C@H](O)CO
inactive: Potency [1] | Potency [2] | Potency [3] | Potency [4]

O=C(O)Cn1c(C(=O)Nc2nc(-c3ccccc3Cl)cs2)cc2ccccc21
inactive: Potency [1] | Potency [2] | Potency [3] | Potency [4]

C[C@]1(Cn2ccnn2)[C@H](C(=O)O)N2C(=O)C[C@H]2S1(=O)=O
inactive: Potency [1] | Potency [2] | Potency [3] | Potency [4]

O=C1Nc2cc(Cl)ccc2Oc2ccccc21
inactive: Potency [1] | Potency [2] | Potency [3] | Potency [4]

CC(C)(C)C(=O)OCOC(=O)[C@@H]1N2C(=O)[C@@H](NC(=O)[C@H](N)c3ccccc3)[C@H]2SC1(C)C
inactive: Potency [1] | Potency [2] | Potency [3] | Potency [4]

C=C1C(=C/C=C2\CCC[C@]3(C)[C@@H]([C@H](C)/C=C/[C@@H](O)C4CC4)CC[C@@H]23)C[C@@H](O)C[C@@H]1O
inactive: Potency [1] | Potency [2] | Potency [3] | Potency [4]

CC(C)(C)NCC(O)COc1cccc2c1CCC(=O)N2 (centres undefined)
inactive: Potency [1] | Potency [2] | Potency [3] | Potency [4]

CCCc1ncc(C(=O)O)s1
inactive: Potency [1] | Potency [2] | Potency [3] | Potency [4]

Brc1c(NC2=NCCN2)ccc2nccnc12
inactive: Potency [1] | Potency [2] | Potency [3] | Potency [4]

N[C@H]1CN(c2c(F)cc3c(=O)c(C(=O)O)cn(C4C[C@@H]4F)c3c2Cl)CC12CC2 (some centres undefined)
inactive: Potency [1] | Potency [2] | Potency [3] | Potency [4]

CCCc1ncc(C[n+]2ccccc2C)c(N)n1
inactive: Potency [1] | Potency [2] | Potency [3] | Potency [4]

Nc1c2c(nc3c1CCC3)CCCC2
inactive: Potency [1] | Potency [2] | Potency [3] | Potency [4]

Cc1oc(-c2ccccc2)nc1CCC(=O)c1ccc(CC2SC(=O)NC2=O)cc1 (centres undefined)
inactive: Potency [1] | Potency [2] | Potency [3] | Potency [4]

N[C@H](C(=O)O)[C@@H](O)c1ccc(O)c(O)c1
inactive: Potency [1] | Potency [2] | Potency [3] | Potency [4]

CC1CC(=O)NN=C1c1ccc(NCC(C)(C)NCC(O)COc2cc(Cl)ccc2C#N)cc1 (centres undefined)
inactive: Potency [1] | Potency [2] | Potency [3] | Potency [4]

Cc1ccc(N(CC2=NCCN2)c2cccc(O)c2)cc1
inactive: Potency [1] | Potency [2] | Potency [3] | Potency [4]

CCCCN(CCCC)CC(O)c1cc(Cl)cc2c1-c1ccc(Cl)cc1/C2=C/c1ccc(Cl)cc1 (centres undefined)
inactive: Potency [1] | Potency [2] | Potency [3] | Potency [4]

O=C(c1cc(O)c(O)c(O)c1)c1ccc(O)c(O)c1O
inactive: Potency [1] | Potency [2] | Potency [3] | Potency [4]

CC[N+]1(CC)CCC(=C(c2ccccc2)c2ccccc2)C1C (centres undefined)
inactive: Potency [1] | Potency [2] | Potency [3] | Potency [4]

COC(=O)c1cc(S(N)(=O)=O)ccc1OC
inactive: Potency [1] | Potency [2] | Potency [3] | Potency [4]

CCCCCC1Nc2cc(C(F)(F)F)c(S(N)(=O)=O)cc2S(=O)(=O)N1 (centres undefined)
inactive: Potency [1] | Potency [2] | Potency [3] | Potency [4]

O=c1ccc2ccccc2o1
inactive: Potency [1] | Potency [2] | Potency [3] | Potency [4]

CN1CCN(C2=Nc3cc(F)ccc3Cc3ccccc32)CC1
inactive: Potency [1] | Potency [2] | Potency [3] | Potency [4]

Cn1c(=O)c2c(ncn2CC2OCCO2)n(C)c1=O
inactive: Potency [1] | Potency [2] | Potency [3] | Potency [4]

CCN1CCCC(OC(=O)C(c2ccccc2)c2ccccc2)C1 (centres undefined)
inactive: Potency [1] | Potency [2] | Potency [3] | Potency [4]

O=C(O)c1ccccc1Nc1cc(Cl)ccc1C(=O)O
inactive: Potency [1] | Potency [2] | Potency [3] | Potency [4]

Cc1[nH]c(=O)c(C#N)cc1-c1ccc2nccn2c1
inactive: Potency [1] | Potency [2] | Potency [3] | Potency [4]

O=C(Cn1ccnc1[N+](=O)[O-])NCCO
inactive: Potency [1] | Potency [2] | Potency [3] | Potency [4]

COCC(=O)O[C@]1(CCN(C)CCCc2nc3ccccc3[nH]2)CCc2cc(F)ccc2[C@@H]1C(C)C
inactive: Potency [1] | Potency [2] | Potency [3] | Potency [4]

CCc1nnc(NS(=O)(=O)c2ccc(N)cc2)s1
inactive: Potency [1] | Potency [2] | Potency [3] | Potency [4]

CCOC(=O)[C@H](CCc1ccccc1)N[C@@H](C)C(=O)N1C(=O)N(C)C[C@H]1C(=O)O
inactive: Potency [1] | Potency [2] | Potency [3] | Potency [4]
